This is one part of a sample in which hits are shown more often than they occur.
Tg IFNy HTS: T. gondii growth inhibition under IFN-gamma; AID 1259416; activity change, negative = inhibition, % (concentration not given with the values); actives 3.8% (n = 69,000); Toxoplasma gondii growth in IFN-gamma-treated host cells; stronger effect = lower value; in the data active = activity change below about -70%, passing the limit was not always enough;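 note: host cells are HeLa cells infected with Toxoplasma gondii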
Each line names hits and unclear results; the compound was inactive in the other large screens.

CN(C)C(=O)c1ccc2c(c1)N(C)C(CC(=O)Nc1cccc3[nH]ncc13)CO2 (centres undefined)	none
CC(C)C[C@@H](CO)n1cc(-c2ccnc3ccccc23)nn1	none
COC(=O)c1ccc(Cl)cc1NC(=O)N1CCC2(CC1)Nc1ccccc1-n1cccc12	none
CCc1ccc(CNC(=O)c2c(O)c3cccnc3n(-c3cccc(F)c3)c2=O)cc1	none
COc1cccc(-n2c(=O)c(C(=O)NCc3ccc(F)cc3)c(O)c3cccnc32)c1	none
CCN(CC)S(=O)(=O)c1ccc2c(c1)cc(C(=O)NCCC(C)N1CCCC1)n2C (centres undefined)	none
COc1ccc(NC(=O)CSc2nc3ccc(C)cc3cc2C#N)cc1	none
CN1c2ccc(C3=CCCCC3)cc2[C@@H]2[C@@H](CCN2C(=O)c2ccccc2F)[C@@H]1CO	Tg IFNy HTS -76
Cn1cc(-c2cnc3n2CCC32CCN(S(C)(=O)=O)CC2)cn1	none
NCC1Cc2cc(-c3ccccc3OCCn3ccnc3)cc(Cl)c2O1 (centres undefined)	Tg IFNy HTS -81
O=C(NCc1ccco1)c1ccc(Cl)cc1Cl	none
O=C(NCc1ccco1)c1c(O)c2cccnc2n(-c2ccc(F)cc2)c1=O	Tg IFNy HTS -78.7
COc1cc(-c2cccc(-n3cccn3)c2)ccc1NC(C)=O	none
CCc1oc2c(-n3cnnc3)cccc2c1C	none
COc1cccc(CN2CCN(Cc3ccc(OC)cc3F)CC2=O)c1	none
C[C@@H]1CCCCO[C@H](CN(C)CC2CC2)[C@H](C)CN([C@H](C)CO)C(=O)c2cc(NC(=O)c3ccccc3)ccc2O1	none
COc1cccc(CN2C[C@@H]3CCN(C(=O)C4CCC4)CC[C@H]3S2(=O)=O)c1	Tg IFNy HTS -91
COc1cc(C)c(C)cc1S(=O)(=O)NCCc1sc(-c2ccc(F)cc2)nc1C	none
C=CCN1CC2(CCN(c3ccc(C)nn3)CC2)OCC1=O	none
CCCc1cc2c(cc1NC(=O)CCn1cnc3sc(C)c(C)c3c1=O)OCO2	none
O=c1[nH]nc(CCc2ccccc2)n1Cc1ccccc1F	none
CC(=O)OCC(=O)[C@H]1CC[C@H]2[C@@H]3CC=C4C[C@@H](O)CC[C@]4(C)[C@H]3CC[C@]12C	none
CCn1c(SCc2nc(-c3cccc(Cl)c3)oc2C)nc2c(=O)[nH]cnc21	none
COCc1nc(NCc2cccc(CN3CCCC3)c2)c2cnn(C)c2n1	none
Cc1nc(CN2CC3(CCN(CC4CC4)CC3)OCC2=O)cs1	none
COc1ccc(S(=O)(=O)N(C)C[C@H]2OCCCC[C@@H](C)Oc3ccc(NC(=O)Cc4ccccc4)cc3C(=O)N([C@@H](C)CO)C[C@@H]2C)cc1	none
COC(=O)CN1CCN(c2nc(C(C)(C)C)nc3c2cnn3C)C(C)C1=O (centres undefined)	none
O=C(Nc1ccc(S(=O)(=O)Nc2ccccn2)cc1)c1ccc(Cl)c(Cl)c1	none
COc1ccc(S(=O)(=O)Nc2ccc3c(c2)C(=O)N([C@H](C)CO)C[C@H](C)[C@@H](CN(C)S(=O)(=O)c2ccc(Cl)cc2)OCCCC[C@H](C)O3)cc1	Tg IFNy HTS -113
Cn1cc(CN2CCCC2c2cncc(Nc3ccccn3)n2)c2cc(F)ccc21 (centres undefined)	Tg IFNy HTS -100
O=C(C1CC1)N1Cc2ccccc2C2(CCNCC2)C1	none
CCC(C(=O)N1CCCN(C)C2(CCN(C)CC2)C1)n1cccn1 (centres undefined)	none
O=C(Nc1ccccc1-c1ccccc1)c1csnn1	none
CN1C(=O)c2cc(NC(=O)c3ccc4c(c3)OCO4)ccc2OC[C@H]2O[C@H](CC(=O)O)CC[C@@H]21	none
Cc1nccn1CCCC(=O)N1CCc2c(nc(N(C)C)[nH]c2=O)C1	none
CCOC(=O)[C@@]12CCCN(Cc3ccccn3)C[C@@H]1CN(C(C)C)C2	none
CCN(CC)C(=O)C1Cn2ccnc2C2(CCN(CC3CCOCC3)CC2)O1 (centres undefined)	none
N=[N+]=CC(=O)CC[C@H](N)C(=O)O	none
CC(C)(C)C1CCc2onc(C(=O)NCC(C)(C)N3CCCCC3)c2C1 (centres undefined)	none
COc1ccc(C(=O)N(Cc2cccc(C)c2)C2(C(=O)NCc3ccccc3)CCN(C(C)=O)CC2)cc1	none
O=C(CSC(=O)c1ccco1)Nc1cc(C(F)(F)F)cc(C(F)(F)F)c1	none
CN1C(=O)c2cc(NC(=O)Nc3cccc(C#N)c3)ccc2OC[C@H]2O[C@@H](CC(=O)NCc3ccc(Cl)cc3)CC[C@@H]21	none
Cn1nc(-c2ccccc2)cc1NC(=O)Cn1cnc(Cl)c1Cl	none
COc1cc2cc(CNc3ccc(N4CCN(C)CC4)cc3)c(=O)[nH]c2cc1OC	none
O=c1c2c3ccccc3[nH]c2c2cccc3c2n1CC3	Tg IFNy HTS -89
O=C(c1ccc(N2CCCC2=O)cc1)N1CC[C@@H](c2ccc(F)cc2)[C@H](O)C1	none
CCCC(NC(=O)c1cnc(N2CCOCC2)nc1)c1cccs1 (centres undefined)	none
O=C(Cn1ncc2c(N3CCCCCC3)ncnc21)NCc1ccc2c(c1)OCO2	Tg IFNy HTS -97
CN[C@@H]1C[C@H]2O[C@@](C)([C@@H]1OC)n1c3ccccc3c3c4c(c5c6ccccc6n2c5c31)C(=O)N[C@H]4O	Tg IFNy HTS -80
Nc1ncc(-c2ccc(Cl)cc2)c(C2CCCCN2S(=O)(=O)c2ccc(F)cc2)n1 (centres undefined)	none

Source: PubChem BioAssay
